The campaign covered roughly 2,000 compounds. About 250 (12%) were called active. No stated cut-off is given here; in the data, active means hERG blockade below about -20% or above about 20%; inactive means in between. The entries come from a sample that favours actives as a whole.

Voltage-gated inwardly rectifying potassium channel KCNH2 (Homo sapiens), sequence (Q12809 whole entry, looked up): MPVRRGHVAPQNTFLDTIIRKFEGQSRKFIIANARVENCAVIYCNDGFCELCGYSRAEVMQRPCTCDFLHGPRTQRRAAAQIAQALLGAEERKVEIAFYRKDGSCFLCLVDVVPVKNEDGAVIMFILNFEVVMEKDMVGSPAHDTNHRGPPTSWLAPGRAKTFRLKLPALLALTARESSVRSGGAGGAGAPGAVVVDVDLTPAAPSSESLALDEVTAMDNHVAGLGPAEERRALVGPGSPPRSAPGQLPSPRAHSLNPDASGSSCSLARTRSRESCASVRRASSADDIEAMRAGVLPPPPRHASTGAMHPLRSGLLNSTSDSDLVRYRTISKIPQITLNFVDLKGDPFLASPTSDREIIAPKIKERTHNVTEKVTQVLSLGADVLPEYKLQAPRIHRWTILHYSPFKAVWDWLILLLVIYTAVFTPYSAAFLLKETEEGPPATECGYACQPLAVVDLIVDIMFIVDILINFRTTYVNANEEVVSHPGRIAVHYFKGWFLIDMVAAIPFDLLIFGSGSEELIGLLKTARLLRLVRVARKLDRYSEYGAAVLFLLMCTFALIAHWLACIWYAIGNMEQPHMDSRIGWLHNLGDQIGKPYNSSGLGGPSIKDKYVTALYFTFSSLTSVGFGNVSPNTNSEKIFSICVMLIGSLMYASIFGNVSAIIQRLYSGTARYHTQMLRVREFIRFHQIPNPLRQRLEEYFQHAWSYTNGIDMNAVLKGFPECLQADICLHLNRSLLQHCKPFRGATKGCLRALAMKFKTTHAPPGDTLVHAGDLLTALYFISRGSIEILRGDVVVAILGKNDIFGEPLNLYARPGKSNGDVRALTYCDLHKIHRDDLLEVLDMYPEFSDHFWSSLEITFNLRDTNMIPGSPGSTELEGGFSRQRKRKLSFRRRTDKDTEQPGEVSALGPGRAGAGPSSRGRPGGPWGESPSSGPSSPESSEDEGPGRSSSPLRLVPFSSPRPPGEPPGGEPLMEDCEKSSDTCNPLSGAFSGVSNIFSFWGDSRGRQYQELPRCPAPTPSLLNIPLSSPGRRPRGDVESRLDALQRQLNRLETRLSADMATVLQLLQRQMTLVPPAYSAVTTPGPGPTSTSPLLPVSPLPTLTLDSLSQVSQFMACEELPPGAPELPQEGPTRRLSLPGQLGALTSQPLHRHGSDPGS

The experiment has as its target Voltage-gated inwardly rectifying potassium channel KCNH2 (Homo sapiens) (UniProt Q12809). Put plainly: KCNH2 potassium channel function modulators, cell-based (AID 376).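 Further: 0% = buffer alone and 100% = reference blocker.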 Conditions: hERG-expressing cells, channel activity single-concentration screen; concentration not given here.
On to `COc1ccc(NCc2c(O)ccc3ccccc23)cc1`, for which the hERG blockade was -7.42% (inactive).

As to `CC(=NS(=O)(=O)c1ccc(Cl)c(Cl)c1)OCC(C)(C)C`, the hERG blockade was 21.3% (active). To `Nc1nc(SCc2ccccc2[N+](=O)[O-])c2[nH]cnc2n1` belongs -11.5% (inactive); to `CC(C)Cn1cnc2c(SCc3ccccn3)nc(N)nc21`, -2.95% (inactive); to `O=C(O)c1nnsc1COCc1ccccc1`, 7.88% (inactive).

With `CCC(N)(C(=O)O)C(C)C` (centres undefined), the hERG blockade is -13.5% (inactive). The value for `c1ccc(NCCSc2nc3ccccc3s2)cc1` was -0.231% (inactive); that for `N=C(N)c1ccc(N=Nc2c(O)ccc3c2[nH]c2ccccc23)cc1` was -25.6% (active); that for `O=C(c1no[n+]([O-])c1C(=O)c1csc2ccccc12)c1csc2ccccc12` was 18.4% (inactive).

Consider `O=C(O)c1ccc([N+](=O)[O-])c(P(=O)(O)O)c1`, for which the hERG blockade is -6.85% (inactive). Regarding `CN(C)S(=O)(=O)c1nc(Cl)c2[nH]cnc2n1`, the hERG blockade is -2.43% (inactive).

Consider `NC(CNO)C(=O)O` (centres undefined), for which the hERG blockade was -10.6% (inactive).

Take `OCc1ccncc1.OCc1ccncc1.[Cl][Pt]([Cl])([Cl])[Cl]`: the hERG blockade was 1.38% (inactive). To `O=S(=O)(O)CCCc1cccc2ccccc12` belongs -12.8% (inactive). The value for `O=C(O)CSC1=NCCN1` was -1.36% (inactive). To `CC1(C)C2CCC1(CC(=O)O)C(Cl)C2` (centres undefined) belongs -22.5% (active).

As for `CC12CCC3c4ccc(OCC(=O)O)cc4CCC3C1CCC2=O` (centres undefined), the hERG blockade was -7.52% (inactive). The value for `Nc1[nH]c(=S)[nH]c(=O)c1N=Nc1c(Br)cc(S(N)(=O)=O)cc1Br` was 6.92% (inactive). For `NC(=O)N=C(N)NC(=O)c1ccccc1`, the hERG blockade was -1.06% (inactive). To `O=CNC(Cc1cnc[nH]1)C(=O)O` (centres undefined) belongs -6.41% (inactive). The value for `O=C(O)CN(CC(=O)O)c1ccccc1` was -27.7% (active). The value for `CC(C(=O)c1ccccc1)C(c1ccccc1)N1CCOCC1` (centres undefined) was -13.1% (inactive); that for `O=S(=O)(O)c1cc(N=Nc2cccc3ccccc23)c(O)c2ncccc12` was 10.6% (inactive).

Regarding `O=C(c1cc(Br)ccc1O)c1cc(Br)ccc1O`, the hERG blockade was -0.498% (inactive). For `O=C(O)c1ccc(NC(c2ccccc2)c2ccc3cccnc3c2O)cc1` (centres undefined), the hERG blockade was -7.8% (inactive). To `O=C(NN=Cc1ccc2c(c1)CCC2)c1ccccc1O` belongs 7.38% (inactive); to `CC(N)C(N)=NO` (centres undefined), -3.44% (inactive); to `CN(C)CCCNc1cc(O)c2c(c1O)C(=O)c1ccccc1C2=O`, 42.1% (active). `NS(=O)(=O)c1ccc(N=Nc2cc3ccccc3c(C(=O)O)c2O)cc1`: the hERG blockade is 33.3% (active). The value for `COc1ccc(-c2nc(N)c3ncn(C4OC(CO)C(O)C4O)c3n2)cc1` (centres undefined) was -8.39% (inactive); that for `O=C(O)CCC1(C(=O)O)CCC(=O)c2ccccc21` (centres undefined) was 6.22% (inactive); that for `O=C(O)C1C2C=CC(O2)C1C(=O)NCc1cccnc1` (centres undefined) was 5.66% (inactive). As to `O=C(O)CCc1ccc(-c2ccccc2)[nH]1`, the hERG blockade was -28.1% (active). The value for `COc1cc(NCCC(=O)O)c2ncccc2c1` was 11.9% (inactive).

The record behind these values is PubChem BioAssay AID376 (PDSP, 2006).
